For the assay, the target named is PADI4, Q9UM07. Kind of assay: log2 enrichment score relative to parent PADI4_3 peptide (binding to PADI4); higher = tighter binding than parent. To be noted: CaCl2: 10 mM. The gist of the method:
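A cyclic peptide library for mRNA display was built with every internal parent position randomised through NNK codons, a C-terminal HA tag, and methionine reassigned to N-methyl-alanine, then purified on anti-HA beads. A single selection round was run in triplicate against biotinylated His-tagged human PADI4 (100 nM) immobilised on beads, in HEPES/NaCl buffer containing 10 mM CaCl2, DTT, Tween and blockers, with equilibrating washes over 10–12 h at RT. Both the input and eluted libraries were sequenced. Log2 enrichment of bound over input is reported relative to parent as a mean with standard deviation.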

Chain of PADI4, Q9UM07 (Q9UM07 whole entry): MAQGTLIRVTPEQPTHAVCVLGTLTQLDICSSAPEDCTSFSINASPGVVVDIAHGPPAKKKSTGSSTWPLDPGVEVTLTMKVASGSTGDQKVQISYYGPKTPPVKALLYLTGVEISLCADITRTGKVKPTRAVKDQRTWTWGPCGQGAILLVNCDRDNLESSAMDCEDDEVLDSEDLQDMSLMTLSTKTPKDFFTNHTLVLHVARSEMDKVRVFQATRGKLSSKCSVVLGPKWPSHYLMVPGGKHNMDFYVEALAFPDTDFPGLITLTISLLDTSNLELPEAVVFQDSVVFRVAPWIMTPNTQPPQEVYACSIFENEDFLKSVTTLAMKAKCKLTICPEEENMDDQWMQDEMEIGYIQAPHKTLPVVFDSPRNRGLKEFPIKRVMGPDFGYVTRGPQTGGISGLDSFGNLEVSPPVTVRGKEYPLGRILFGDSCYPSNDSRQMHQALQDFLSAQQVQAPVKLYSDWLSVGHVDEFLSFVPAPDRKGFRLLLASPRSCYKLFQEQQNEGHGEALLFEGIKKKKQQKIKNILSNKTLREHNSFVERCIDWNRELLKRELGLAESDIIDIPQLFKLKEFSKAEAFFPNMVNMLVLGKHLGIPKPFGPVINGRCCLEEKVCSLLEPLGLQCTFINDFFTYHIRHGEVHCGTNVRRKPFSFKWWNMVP

In the case of YRDHHERHPKYCG [PADI4_3_Y6E Y6E], the log2 enrichment score was -1.85.
As for YRDHHYRHPCYCG [PADI4_3_K10C K10C], the figure is -2.06.
With YRDHHYSHPKYCG [PADI4_3_R7S R7S], the log2 enrichment score is -0.05.
As for YRDHHYRHSKYCG [PADI4_3_P9S P9S], the figure is -1.69.
As for YRDCHYRHPKYCG [PADI4_3_H4C H4C], the figure is -3.15.
As to YRTHHYRHPKYCG [PADI4_3_D3T D3T], the log2 enrichment score was -3.58.
For YRDHHYRHEKYCG [PADI4_3_P9E P9E] the value was -1.89.
For the molecule YRDHHYRCPKYCG [PADI4_3_H8C H8C], the log2 enrichment score was -2.95.
For YRDHHYREPKYCG [PADI4_3_H8E H8E] the value was -3.8; for YRDHHYRHPEYCG [PADI4_3_K10E K10E], -1.11; for YRDHHSRHPKYCG [PADI4_3_Y6S Y6S], -2.21.
As for YRDHHYEHPKYCG [PADI4_3_R7E R7E], the figure is -0.753; as for YTDHHYRHPKYCG [PADI4_3_R2T R2T], -1.69.
Take YRDEHYRHPKYCG [PADI4_3_H4E H4E]: the log2 enrichment score was -3.05.
As for YRDHEYRHPKYCG [PADI4_3_H5E H5E], the figure is -4.25.
As for YRDHHYRHPKECG [PADI4_3_Y11E Y11E], the log2 enrichment score was -4.21.
As for YRDHHTRHPKYCG [PADI4_3_Y6T Y6T], the log2 enrichment score was -2.52.
YRDTHYRHPKYCG [PADI4_3_H4T H4T]: the log2 enrichment score was -3.53.
For YRDHHYRHTKYCG [PADI4_3_P9T P9T] the value was -1.92; for YRDDHYRHPKYCG [PADI4_3_H4D H4D], -4.33; for YRDHTYRHPKYCG [PADI4_3_H5T H5T], -3.62.
As for YRDHHYRHPKYCG [PADI4_3_D3D D3D], the figure is 0; as for YRDHHYRHPSYCG [PADI4_3_K10S K10S], -1.42; as for YRDHHYTHPKYCG [PADI4_3_R7T R7T], -1.3.
For the molecule YRDHSYRHPKYCG [PADI4_3_H5S H5S], the log2 enrichment score is -3.98.
In the case of YRDHHYRTPKYCG [PADI4_3_H8T H8T], the log2 enrichment score was -3.89.
For YREHHYRHPKYCG [PADI4_3_D3E D3E] the value was -2.84; for YRSHHYRHPKYCG [PADI4_3_D3S D3S], -3.9.
As to YRDHHYRHPKSCG [PADI4_3_Y11S Y11S], the log2 enrichment score was -4.12.
For the molecule YEDHHYRHPKYCG [PADI4_3_R2E R2E], the log2 enrichment score was -2.93.
YSDHHYRHPKYCG [PADI4_3_R2S R2S]: the log2 enrichment score is -2.91.
As for YRDHCYRHPKYCG [PADI4_3_H5C H5C], the figure is -4.
As for YRCHHYRHPKYCG [PADI4_3_D3C D3C], the figure is -4.3; as for YCDHHYRHPKYCG [PADI4_3_R2C R2C], -2.34; as for YRDHHYRSPKYCG [PADI4_3_H8S H8S], -2.81.
For YRDHHCRHPKYCG [PADI4_3_Y6C Y6C] the value was -3.47; for YRDHHYCHPKYCG [PADI4_3_R7C R7C], -0.84.
Regarding YRDHHYRHPKCCG [PADI4_3_Y11C Y11C], the log2 enrichment score was -3.92.
Consider YRDHHYRHPTYCG [PADI4_3_K10T K10T], for which the log2 enrichment score came out at 0.237.
As for YRDHHYRHPKTCG [PADI4_3_Y11T Y11T], the figure is -3.95; as for YRDHHYRHCKYCG [PADI4_3_P9C P9C], -2.79; as for YRDSHYRHPKYCG [PADI4_3_H4S H4S], -2.9.

The record behind these values is the supplement of paper PMC11555231.
